Experimental data as given in PMC5540273 (PLoS ONE, 2017).

Key:
Conditions in all cases: concentration: 1 μM, replicates: in singlicate; n = 1
CAMK1 = tested on: CAMK1
CAMK2A = tested on: CAMK2A
CAMK2B = tested on: CAMK2B
CAMK2D = tested on: CAMK2D
CAMK2G = tested on: CAMK2G
CAMK4 = tested on: CAMK4
CAMKK1 = tested on: CAMKK1
CAMKK2 = tested on: CAMKK2
CASK = tested on: CASK
CDC2L1 = tested on: T1, CDC2L1
T1 construct: gene CDK11B
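Further: KINOMEscan kinase panel screen.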

Structure (SMILES) | %Inh (CAMK1) [%] | %Inh (CAMK2A) [%] | %Inh (CAMK2B) [%] | %Inh (CAMK2D) [%] | %Inh (CAMK2G) [%] | %Inh (CAMK4) [%] | %Inh (CAMKK1) [%] | %Inh (CAMKK2) [%] | %Inh (CASK) [%] | %Inh (CDC2L1) [%]
CCCCc1nn2ncccc2c1-c1ccnc(Nc2ccc(N3CCN(C)CC3)cc2)n1 [GW684941] | 28 | 0 | 0 | 0 | 0 | 0 | 0 | 0 | 16 | 0
COc1cc(Nc2nccc(-c3c(-c4cccc(NC(=O)c5c(F)cccc5F)c4)nn4ccccc34)n2)cc(OC)c1OC [GSK323521] | 31 | 3 | 0 | 35 | 40 | 30 | 40 | 38 | 5 | 0
C[C@@H](Oc1cc(-n2cnc3cc(-c4ccnc(NCCS(C)(=O)=O)c4)ccc32)sc1C(N)=O)c1ccccc1Cl [GSK907232] | 15 | 0 | 0 | 5 | 33 | 0 | 21 | 80 | 57 | 0
c1ccc(-c2cnc3nccnn23)cc1 [AH20685] | 0 | 0 | 0 | 0 | 0 | 0 | 1 | 0 | 4 | 0
COc1cc(Nc2nccc(-c3c(-c4cccc(NC(=O)c5c(F)cccc5F)c4)nn4ncccc34)n2)cc(OC)c1OC [GSK327238] | 58 | 0 | 0 | 10 | 19 | 0 | 24 | 18 | 14 | 16
COc1cccc(C2=C(Nc3ccc(Cl)c(C(=O)O)c3)C(=O)NC2=O)c1 [SB-390769] | 0 | 0 | 0 | 3 | 1 | 0 | 0 | 0 | 100 | 0
O=C(Nc1cccc(-c2nn3ncccc3c2-c2ccnc(Nc3ccccc3)n2)c1)c1c(F)cccc1F [GSK198271] | 39 | 0 | 0 | 13 | 8 | 0 | 0 | 8 | 3 | 0
COc1ccc(Nc2nccc(N3CCC(NC(=O)Nc4cccc(OC)c4)C3)n2)cc1 (centres unmarked) [GSK1379742] | 0 | 0 | 0 | 2 | 9 | 4 | 5 | 4 | 13 | 0
COC(=O)Nc1nc2cc(Oc3ccc(NC(=O)Nc4cc(C(F)(F)F)ccc4F)cn3)ccc2[nH]1.Cl.Cl [GW681170] | 17 | 0 | 0 | 42 | 57 | 0 | 49 | 59 | 0 | 0
Cc1ccc(F)c(C(=O)Nc2cccc(-c3nn4ccccc4c3-c3ccnc(Nc4cccc(F)c4)n3)c2)c1F [GSK361061] | 26 | 5 | 0 | 8 | 15 | 11 | 17 | 14 | 19 | 0
CSc1cccc2c(-c3ccncn3)c(-c3ccc(F)cc3)nn12 [GW514786] | 0 | 0 | 0 | 0 | 10 | 0 | 0 | 0 | 45 | 0
Nc1n[nH]c2cnc(-c3ccccc3)cc12 [SB-642124] | 5 | 0 | 13 | 17 | 22 | 0 | 1 | 0 | 26 | 0
Cn1cc(-c2[nH]c3cc(NC(=O)[C@H](N)C4CCCCC4)cc4c3c2C=NNC4=O)cn1 | 49 | 68 | 15 | 76 | 73 | 0 | 60 | 56 | 6 | 2
Cl.c1ccc(-c2ccc3c(Nc4ccc5[nH]ncc5c4)ccnc3c2)nc1 [GW440137] | 11 | 0 | 0 | 12 | 16 | 0 | 0 | 19 | 13 | 0
C[C@@H]1CC[C@@H](C(=O)Nc2ccccc2)CN1c1cc(-c2ccc3c(N)n[nH]c3c2)nc(N)n1 [GSK2286062] | 28 | 0 | 0 | 17 | 18 | 0 | 0 | 7 | 5 | 7
COc1cccc(NC(=O)NC2CCN(c3ccnc(Nc4cc(OC)c(OC)c(OC)c4)n3)C2)c1 (centres unmarked) [GSK1379763] | 26 | 0 | 0 | 13 | 38 | 0 | 40 | 36 | 15 | 1

Structure (SMILES) | %Inh (CAMK1) [%] | %Inh (CAMK2A) [%] | %Inh (CAMK2B) [%] | %Inh (CAMK2D) [%] | %Inh (CAMK2G) [%] | %Inh (CAMK4) [%] | %Inh (CAMKK1) [%] | %Inh (CAMKK2) [%] | %Inh (CASK) [%] | %Inh (CDC2L1) [%]
O=C(Nc1cccc(Oc2ccc3nc(NC(=O)C4CC4)cn3n2)c1)c1ccccc1C(F)(F)F | 7 | 100 | 100 | 1 | 0 | 0 | 1 | 0 | 6 | 0
COc1cc(Nc2nccc(N3CCC(NC(=O)c4cc5ccccc5s4)C3)n2)cc(OC)c1OC (centres unmarked) [GSK1379760] | 17 | 0 | 1 | 0 | 29 | 0 | 12 | 0 | 12 | 0
c1ccc(-c2n[nH]cc2Nc2ccnc3ccccc23)nc1 [GW694077] | 20 | 21 | 17 | 19 | 23 | 0 | 13 | 28 | 33 | 0
Cl.NC(=O)c1cccc(Nc2nccc(Nc3ccc(Oc4c(Cl)cccc4Cl)c(Cl)c3)n2)c1 [GW659009] | 14 | 0 | 0 | 0 | 0 | 0 | 0 | 0 | 50 | 0
Fc1ccc(-c2ncn(C3CCNCC3)c2-c2ccnc(Oc3ccc(-c4ccccc4)cc3)n2)cc1 [SB-245391] | 30 | 20 | 0 | 14 | 17 | 0 | 22 | 20 | 7 | 11
O=C(Nc1cccc(-c2nn3ccccc3c2-c2ccnc(Nc3cccc(C(F)(F)F)c3)n2)c1)c1c(F)cccc1F [GSK292658] | 4 | 0 | 0 | 5 | 0 | 0 | 16 | 3 | 0 | 0
CC(=O)N1CCN(c2ccc(Nc3nccc(-c4sc(C(C)C)nc4-c4cccc(NS(=O)(=O)c5cccc(Cl)c5)c4)n3)cn2)CC1 [GSK1660437] | 34 | 0 | 0 | 0 | 0 | 0 | 0 | 0 | 0 | 0
COc1cccc(C(=O)Nc2cccc(Oc3ccc4nc(NC(=O)C5CC5)cn4n3)c2)c1 | 16 | 11 | 18 | 15 | 0 | 8 | 6 | 0 | 3 | 0
O=C(NC1CCN(c2ccnc(Nc3ccc(F)cc3)n2)C1)c1cc2ccccc2s1 (centres unmarked) [GSK1379716] | 26 | 0 | 0 | 7 | 23 | 13 | 10 | 17 | 22 | 0
O=C(O)C(F)(F)F.O=C(O)C(F)(F)F.O=c1[nH]ccc2nc(N[C@@H]3CCCNC3)nc(Nc3ccc(S(=O)(=O)N4CCOCC4)cc3)c12 [GSK2177277] | 88 | 100 | 99.9 | 54 | 54 | 95.6 | 94.2 | 57 | 2 | 0
CC(C)(C)c1ccc2nccc(Nc3cccc(O)c3)c2c1 [GW856795] | 0 | 0 | 0 | 0 | 0 | 0 | 2 | 0 | 0 | 0
COc1cc2c(cc1OCCN1CCNCC1)ncc1c3ccc(C#N)cc3[nH]c21 | 10 | 96.8 | 86 | 88 | 79 | 0 | 80 | 64 | 25 | 14
CN(C)Cc1ccc(-c2ccc3c(Nc4ccc(Oc5ccccn5)cc4)ccnc3c2)o1 [GW567148] | 27 | 0 | 0 | 0 | 15 | 0 | 0 | 0 | 0 | 0
Nc1ncc(-c2ccc3nccc(-c4ccncc4)c3c2)cc1S(=O)(=O)N1CCOCC1 [GSK1627798] | 27 | 0 | 0 | 0 | 49 | 0 | 57 | 78 | 48 | 0
O=c1[nH]cc(-c2ccc(N3CCOCC3)cc2)c2sc(-c3cn[nH]c3)cc12 [GSK2276055] | 31 | 2 | 2 | 18 | 25 | 0 | 29 | 22 | 15 | 4
CN(C)S(=O)(=O)c1cc(-c2ccc3nccc(-c4cccc(S(N)(=O)=O)c4)c3c2)cnc1N [GSK1669921] | 40 | 1 | 0 | 3 | 8 | 0 | 48 | 47 | 4 | 0
